# Reference: PubChem BioAssay (EPA / NIEHS)
# Where “and” joins values, the source holds several entries; their conditions need not be identical. Equal entries are not always repeated. Records with an inconclusive call do not appear. The source holds several records for some structures; these can differ, active in one and inactive in another. Calls of active or inactive are those of the source. Rule for the calls: active = hit-call score of the fitted dose curve at least 0.9, where 1 is the maximum; inconclusive = response in the unintended direction; inactive = score below 0.9.
# Assays:
# [1] = TOX21_p53_BLA_p4_viability: Viability Assessment in the Tox21 HCT-116 p53 Agonism Beta-lactamase Assay, Phase 4 (AID 2283597);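 note: hits lower the luminescence signal meaning cytotoxicity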
# Method in brief: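 Following a 16 h exposure at 37C, the treated HCT116 wells were first read for the FRET ratio. They were then lysed with CellTiter-Glo, and ATP luminescence was recorded after 30 min at room temperature.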
# [2] = target: Cellular tumor antigen p53 (Homo sapiens) (UniProt P04637); assay: TOX21_p53_BLA_p5_ratio: Tox21 HCT-116 p53 Agonism Beta-lactamase Assay, Ratio, Phase 5 (AID 2283599)
# Cellular tumor antigen p53 (Homo sapiens), sequence (P04637 whole entry, looked up): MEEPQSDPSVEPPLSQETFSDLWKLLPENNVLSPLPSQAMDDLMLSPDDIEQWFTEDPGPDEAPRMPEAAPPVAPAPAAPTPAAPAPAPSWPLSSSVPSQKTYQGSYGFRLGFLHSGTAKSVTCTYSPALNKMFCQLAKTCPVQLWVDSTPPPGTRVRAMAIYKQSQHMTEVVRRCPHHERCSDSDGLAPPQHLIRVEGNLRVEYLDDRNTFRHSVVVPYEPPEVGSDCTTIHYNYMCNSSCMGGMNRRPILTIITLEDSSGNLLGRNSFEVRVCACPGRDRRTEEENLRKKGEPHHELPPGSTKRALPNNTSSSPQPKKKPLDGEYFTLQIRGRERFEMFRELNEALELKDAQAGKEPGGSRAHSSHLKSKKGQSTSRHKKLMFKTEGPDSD
# Method in brief: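 HCT-116 cells carrying a p53-inducible beta-lactamase reporter were seeded at 4000 cells/well and dosed after 5 h with compound in DMSO (217-fold dilution). After 16 h at 37C, CCF4-AM substrate was added for 2 h, and the 460/530 nm emission ratio was scored as gain-of-signal versus DMSO.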
# [3] = TOX21_p53_BLA_p5_viability: Viability Assessment in the Tox21 HCT-116 p53 Agonism Beta-lactamase Assay, Phase 5 (AID 2283600)
# Method in brief: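 After the 460/530 nm beta-lactamase measurement, the wells received an ATP-detection luciferase reagent; signal was read 30 min later at RT. Compound treatment lasted 16 h on cells pre-incubated 5 h post-seeding.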
# [4] = target: Cellular tumor antigen p53 (Homo sapiens) (UniProt P04637); assay: TOX21_p53_BLA_p4_ratio: Tox21 HCT-116 p53 Agonism Beta-lactamase Assay, Ratio, Phase 4 (AID 2283601)
# Method in brief: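 HCT116 cells carrying an inducible beta-lactamase reporter were plated at 4000 cells/well, rested 5 h, then exposed to compounds in DMSO (217-fold dilution) for 16 h at 37C. CCF4-AM substrate was loaded 2 h at room temperature; 460/530 nm emission ratio scored gain-of-signal versus DMSO.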
# [5] = Tanguay_ZF_120hpf_MORT_legacy: (Legacy) Oregon State University Tanguay Lab 120 Hour Post-fertilization zebrafish Assay for Mortality (AID 2283633);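 for AC50: fitted as increase in binary mortality versus DMSO negative control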
# Method in brief: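 Static waterborne exposure from 6 to 120 hpf at 28C of single dechorionated wild-type (5D) embryos per well, 0.64% DMSO final. Death recorded present/absent by brightfield at 24 and 120 hpf.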
# [6] = Tanguay_ZF_120hpf_YSE_legacy: (Legacy) Oregon State University Tanguay Lab 120 Hour Post-fertilization zebrafish Assay for Yolk Sac Edema (AID 2283634);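 for AC50: actives raise the incidence of yolk sac edema above the DMSO baseline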
# Method in brief: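 Presence or absence of yolk sac edema was recorded at 120 hpf in surviving larvae. These were wild-type Tropical 5D embryos, chorion removed at 4 hpf, held in static exposure at 28C from 6 hpf with 0.64% DMSO vehicle.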
# [7] = Tanguay_ZF_120hpf_AXIS_legacy: (Legacy) Oregon State University Tanguay Lab 120 Hour Post-fertilization zebrafish Assay for Body Axis Malformation (AID 2283635);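 for AC50: potency for an increased fraction of larvae scored with body axis malformation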
# Method in brief: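 Binary scoring of axis defects at 120 hpf under brightfield, fitted positive versus DMSO. Tropical 5D embryos, chorion removed by pronase at 4 hpf, were singly exposed in sealed, dark plates at 28C from 6 hpf; DMSO 0.64% final.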
# [8] = Tanguay_ZF_120hpf_EYE_legacy: (Legacy) Oregon State University Tanguay Lab 120 Hour Post-fertilization zebrafish Assay for Eye Malformation (AID 2283636)
# Method in brief: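 Dechorionated wild-type Tropical 5D zebrafish embryos were exposed statically from 6 hpf, one per well, to 120 hpf at 28C in sealed, foil-covered plates with 0.64% DMSO. Eye malformation was scored present/absent by brightfield microscopy against DMSO controls.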
# [9] = Tanguay_ZF_120hpf_SNOU_legacy: (Legacy) Oregon State University Tanguay Lab 120 Hour Post-fertilization zebrafish Assay for Snout Malformation (AID 2283637)
# Method in brief: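 Tropical 5D wild-type zebrafish embryos, dechorionated with pronase at 4 hpf, were exposed singly from 6 hpf to 120 hpf statically at 28C in 0.64% DMSO. Snout malformation was scored present/absent by brightfield microscopy, fitted against DMSO.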
# [10] = Tanguay_ZF_120hpf_JAW_legacy: (Legacy) Oregon State University Tanguay Lab 120 Hour Post-fertilization zebrafish Assay for Jaw Malformation (AID 2283638)
# Method in brief: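 Binary jaw-malformation call at 120 hpf by brightfield microscopy. Embryos (Tropical 5D strain, chorion removed at 4 hpf) were dosed statically at 6 hpf, one per well, at 28C with 0.64% DMSO. Embryos that died were not scored.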
# [11] = Tanguay_ZF_120hpf_OTIC_legacy: (Legacy) Oregon State University Tanguay Lab 120 Hour Post-fertilization zebrafish Assay for Otic Vesicle Malformation (AID 2283639)
# Method in brief: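 Embryos from 5D wild-type adults exposed in plates; DMSO 0.64% v/v final. Sealed, light-protected, 28C, static to 120 hpf. Otic vesicle malformation recorded as binary endpoint; gain-of-signal fitted vs DMSO.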
# [12] = Tanguay_ZF_120hpf_PE_legacy: (Legacy) Oregon State University Tanguay Lab 120 Hour Post-fertilization zebrafish Assay for Pericardial Edema (AID 2283640);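 for AC50: potency for increased incidence of pericardial edema versus DMSO baseline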
# Method in brief: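 Scoring was binary, by brightfield microscopy at 120 hpf, and skipped where mortality occurred. Wild-type embryos were kept under sealed, foil-covered static exposure at 28C in 0.64% (vol/vol) DMSO.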
# [13] = Tanguay_ZF_120hpf_BRAI_legacy: (Legacy) Oregon State University Tanguay Lab 120 Hour Post-fertilization zebrafish Assay for Brain Malformation (AID 2283641)
# Method in brief: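 Binary brightfield scoring of brain malformation at 120 hpf in Tropical 5D larvae held under static exposure at 28C (0.64% v/v DMSO), non-mortality endpoints skipped if dead. Positive control: 5uM trimethyltin chloride; fit versus DMSO.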
# [14] = Tanguay_ZF_120hpf_SOMI_legacy: (Legacy) Oregon State University Tanguay Lab 120 Hour Post-fertilization zebrafish Assay for Somite Malformation (AID 2283647)
# Method in brief: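 Binary somite-defect scoring at 120 hpf, omitted for embryos that died, in wild-type (Tropical 5D) zebrafish with chorion removed by pronase at 4 hpf; static exposure began 6 hpf, single embryos per well, 28C, 0.64% DMSO; fitted positive versus DMSO.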
# [15] = Tanguay_ZF_120hpf_PFIN_legacy: (Legacy) Oregon State University Tanguay Lab 120 Hour Post-fertilization zebrafish Assay for Pectoral Fin Malformation (AID 2283648);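 note: each larva judged yes or no for fin defect by brightfield with dead larvae skipped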
# Method in brief: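 Tropical 5D wild-type embryos, dechorionated with pronase at 4 hpf, were placed singly in wells at 6 hpf and statically exposed until 120 hpf at 28C, sealed and dark, with 0.64% (vol/vol) final DMSO; pectoral fin malformation scored present/absent.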
# [16] = Tanguay_ZF_120hpf_CFIN_legacy: (Legacy) Oregon State University Tanguay Lab 120 Hour Post-fertilization zebrafish Assay for Caudal Fin Malformation (AID 2283649)
# Method in brief: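 Binary brightfield scoring of caudal fin defects at 120 hpf after static, light-shielded exposure at 28C from 6 hpf. Tropical 5D embryos, chorion removed with pronase at 4 hpf, final DMSO 0.64%.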
# [17] = Tanguay_ZF_120hpf_PIG_legacy: (Legacy) Oregon State University Tanguay Lab 120 Hour Post-fertilization zebrafish Assay for Pigmentation Malformation (AID 2283650)
# Method in brief: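 Tropical 5D wild-type zebrafish embryos, dechorionated with pronase at 4 hpf, were exposed singly from 6 hpf to 120 hpf statically at 28C in sealed, dark plates with 0.64% DMSO; pigmentation scored present/absent by brightfield microscopy, fitted against DMSO.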
# [18] = Tanguay_ZF_120hpf_CIRC_legacy: (Legacy) Oregon State University Tanguay Lab 120 Hour Post-fertilization zebrafish Assay for Circulatory Malformation (AID 2283651)
# Method in brief: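 Read-out: presence or absence of circulatory malformation at 120 hpf, scored by brightfield microscopy, fitted in the gain-of-signal direction against DMSO baseline. Wild-type 5D larvae were exposed from 6 hpf after enzymatic chorion removal.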
# [19] = Tanguay_ZF_120hpf_SWIM_legacy: (Legacy) Oregon State University Tanguay Lab 120 Hour Post-fertilization zebrafish Assay for Swim Bladder Malformation (AID 2283654);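 note: swim bladder malformation in each larva scored yes or no under brightfield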
# Method in brief: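 Dechorionated Tropical 5D wild-type embryos, placed singly from 6 hpf, were statically exposed at 28C to 120 hpf with 0.64% DMSO final; swim bladder malformation was scored present/absent by brightfield microscopy, gain of signal relative to DMSO controls.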
structure (smiles),measurement,setting,value
CCC(C)c1cc([N+](=O)[O-])cc([N+](=O)[O-])c1O (configuration not stated),outcome,[1],inactive
same,AC50,[2],3.4 µM (active)
same,outcome,[3],inactive
same,AC50,[4],4.83 µM (active)
same,AC50,[5],0.462 µM (active)
same,outcome,[6],inactive
same,outcome,[7],inactive
same,outcome,[8],inactive
same,outcome,[9],inactive
same,outcome,[10],inactive
same,outcome,[11],inactive
same,outcome,[12],inactive
same,outcome,[13],inactive
same,outcome,[14],inactive
same,outcome,[15],inactive
same,outcome,[16],inactive
same,outcome,[17],inactive
same,outcome,[18],inactive
same,outcome,[19],inactive
Oc1ccc(C(c2ccc(O)cc2)(C(F)(F)F)C(F)(F)F)cc1,AC50,[1],63.7 µM (active) and 71.3 µM (active)
same,AC50,[2],72.8 µM (active)
same,outcome,[2],inactive
same,AC50,[3],72.3 µM (active)
same,outcome,[3],inactive
same,AC50,[4],57.3 µM (active) and 69.7 µM (active)
same,AC50,[5],33 µM (active)
same,AC50,[6],57.4 µM (active)
same,AC50,[7],58.3 µM (active)
same,AC50,[8],53.9 µM (active)
same,AC50,[9],53.8 µM (active)
same,AC50,[11],51.7 µM (active)
same,AC50,[12],37.7 µM (active)
same,outcome,[13],inactive
same,AC50,[15],53.3 µM (active)
same,AC50,[16],54 µM (active)
same,AC50,[17],56.9 µM (active)
same,outcome,[18],inactive
same,outcome,[19],inactive
Clc1ccc(C(c2ccccc2Cl)C(Cl)(Cl)Cl)cc1 (configuration not stated),AC50,[1],30.2 µM (active) and 62.2 µM (active)
same,AC50,[2],72.8 µM (active)
same,outcome,[2],inactive
same,AC50,[3],72.2 µM (active)
same,outcome,[3],inactive
same,AC50,[4],48.7 µM (active) and 76.4 µM (active)
same,outcome,[5],inactive
same,outcome,[6],inactive
same,outcome,[7],inactive
same,outcome,[9],inactive
same,outcome,[11],inactive
same,outcome,[12],inactive
same,outcome,[13],inactive
same,outcome,[15],inactive
same,outcome,[16],inactive
same,outcome,[17],inactive
same,outcome,[18],inactive
same,outcome,[19],inactive
Oc1c(Cl)c(Cl)c(Cl)c(Cl)c1Cl,outcome,[1],inactive
same,AC50,[2],8.02 µM (active)
same,outcome,[2],inactive
same,outcome,[3],inactive
same,AC50,[4],11.1 µM (active) and 2.43 µM (active)
same,AC50,[5],0.801 µM (active)
same,outcome,[6],inactive
same,outcome,[7],inactive
same,outcome,[8],inactive
same,outcome,[9],inactive
same,outcome,[11],inactive
same,outcome,[12],inactive
same,outcome,[13],inactive
same,outcome,[14],inactive
same,outcome,[15],inactive
same,outcome,[16],inactive
same,outcome,[17],inactive
same,outcome,[18],inactive
same,outcome,[19],inactive
Nc1ccc(-c2ccc(N)cc2)cc1,outcome,[1],inactive
same,outcome,[2],inactive
same,outcome,[3],inactive
same,outcome,[4],inactive
same,outcome,[5],inactive
same,outcome,[6],inactive
same,outcome,[7],inactive
same,outcome,[8],inactive
same,outcome,[9],inactive
same,outcome,[11],inactive
same,outcome,[12],inactive
same,outcome,[13],inactive
same,outcome,[14],inactive
same,outcome,[15],inactive
same,outcome,[16],inactive
same,outcome,[18],inactive
same,outcome,[19],inactive
CCCCCCCCCC[N+](C)(C)CCCCCCCCCC,AC50,[1],23.4 µM (active) and 21.1 µM (active)
same,AC50,[2],72.9 µM (active) and 39.8 µM (active)
same,AC50,[3],23 µM (active)
same,AC50,[4],26.8 µM (active) and 35 µM (active)
same,AC50,[5],13.6 µM (active)
same,outcome,[6],inactive
same,outcome,[7],inactive
same,outcome,[8],inactive
same,outcome,[9],inactive
same,outcome,[11],inactive
same,outcome,[12],inactive
same,outcome,[13],inactive
same,outcome,[15],inactive
same,outcome,[16],inactive
same,outcome,[18],inactive
same,outcome,[19],inactive
Cc1cc(-c2ccc(N)c(C)c2)ccc1N,outcome,[1],inactive
same,outcome,[2],inactive
same,outcome,[3],inactive
same,AC50,[4],70.7 µM (active)
same,outcome,[4],inactive
same,outcome,[5],inactive
same,outcome,[6],inactive
same,outcome,[7],inactive
same,outcome,[8],inactive
same,outcome,[9],inactive
same,outcome,[11],inactive
same,outcome,[12],inactive
same,outcome,[13],inactive
same,outcome,[14],inactive
same,outcome,[15],inactive
same,outcome,[16],inactive
same,outcome,[17],inactive
same,outcome,[18],inactive
same,outcome,[19],inactive
